Among the data in PubChem BioAssay (NCI) are growth inhibition values, retold here.

Test [1] is described as follows: NCI Yeast Anticancer Drug Screen. Data for the rad50 strain (AID 155).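 Note: 0% = growth of vehicle-only cultures of the same strain.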 Conditions: S. cerevisiae rad50 strain growth inhibition; at 50.0 µM; stronger effect = higher value. In a few lines: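 Vehicle-treated cultures provide the reference for the growth inhibition reported for compound-exposed, repair-deficient yeast.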
A short description of test [2]: NCI Yeast Anticancer Drug Screen. Data for the sgs1 mgt1 strain (AID 161).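 Note: 0% = growth of cultures given vehicle only.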 Conditions: S. cerevisiae sgs1 mgt1 strain, at 50.0 µM, stronger effect = higher value. In a few lines: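 This yeast growth screen uses a strain with defined DNA-repair lesions; compound-treated growth is compared with vehicle-treated growth.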
Test [3] in a line: NCI Yeast Anticancer Drug Screen. Data for the cln2 rad14 strain (AID 165).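 Note: 0% = growth equal to vehicle treated cultures.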 To be noted: S. cerevisiae cln2 rad14 strain, at 50.0 µM, stronger effect = higher value. The essentials:
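Strain: cln2 rad14 yeast, altered in cell cycle control and DNA damage repair. Read-out: growth inhibition vs vehicle.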

A short description of test [4]: NCI Yeast Anticancer Drug Screen. Data for the bub3 strain (AID 167). Conditions: S. cerevisiae bub3 mutant strain, at 50.0 µM, stronger effect = higher value. The essentials: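 Mutant yeast screening strain plus compound; vehicle-treated cultures serve as the 0% inhibition reference.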
Test [5] is described as follows: NCI Yeast Anticancer Drug Screen. Data for the mlh1 rad18 strain (AID 175). To be noted: S. cerevisiae mlh1 rad18 strain growth inhibition; at 50.0 µM; stronger effect = higher value. The essentials: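 A repair-deficient yeast strain is exposed to test compound, and growth is scored relative to vehicle-treated controls.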

Compounds without any hit were thinned out: in the full panel of roughly 79,000, 15% have a hit. Values without a mark were called inactive. Activity calls are given as the source filed them. Cut-off read from the data, not from the text of the source: active = growth inhibition above about 70%; inactive = the rest.

`Oc1cncc2ccccc12`: the growth inhibition in test [1] was 3.35%; in test [2], 11.2%; in test [3], -1.35%; in test [4], 1.6%; in test [5] it was -4.85%.
In the same order, the values of `COc1c(O)c(/C=C/C(=O)NN)cc2ccoc12` are -4.75%, -25.1%, -16.5%, 15.8% and -23.9%.
In the same order, the values of `O/N=C1\C(=C\c2ccc3c(c2)OCCO3)CCCC1C(NO)c1ccc2c(c1)OCCO2` (stereo not given) are 13.1%, 29.9%, 2.8%, 16.9% and 6.15%.
In the same order, the values of `O=C(O)C1CCCCN1O` (stereo not given) are -7.85%, -15.9%, 5.75%, 10.9% and -6.15%.
Regarding `CC1(c2ccc(C(O)c3ccccc3)s2)OCCO1` (stereo not given), the growth inhibition in test [1] is 1.8%; in test [2], 10.9%; in test [3] it was 12.9%; in test [4] it was 11.4%; in test [5], 15.6%.
Regarding `O=C(O)c1ccc([C@@H]2C(=O)N(O)[C@@H]3C=CC[C@@H]32)cc1`, the growth inhibition is -8.4% in test [1]; -7.45% in test [2]; 19.7% in test [3]; -14.7% in test [4]; 8.25% in test [5].
Take `Cc1cc2nccnc2cc1C`: the growth inhibition in test [1] was -48.8%; in test [2] it was -31.4%; in test [3], -3.4%; in test [4] it was -65.5%; in test [5], -23.2%.
In the same order, the values of `COc1ccc(C(C)Nc2cc(OC)c(OC)c(OC)c2)cc1` (stereo not given) are -20.2%, -3.15%, 5.5%, -10.3% and -15.1%.
For `O=C1S/C(=C2\C(=O)N(CN3CCCCC3)c3ccc(Br)cc32)C(=O)N1CN1CCCCC1` the same measures were 37.4%, 9.35%, -2.05%, -1.6% and 22.2%.
As for `CCOc1ccc2nc(NC(=O)C(=O)C(C(=O)c3ccccc3F)C3OC(=O)c4ccccc43)sc2c1` (stereo not given), the growth inhibition in test [1] is 10.9%; in test [2], 2.65%; in test [3], 22.6%; in test [4], -1.2%; in test [5] it was 7%.
With `NC(CSS(=O)(=O)O)=NCCCCC1CCCCC1`, the growth inhibition was -6.3% in test [1]; 7.35% in test [2]; -6.25% in test [3]; 0.1% in test [4]; 16.4% in test [5].
As for `Cc1ccc(S(=O)(=O)NC(=O)NC23CC4CC(CC(F)(C4)C2)C3)cc1`, the growth inhibition in test [1] is 37.9%; in test [2] it was -13.6%; in test [3], 9.5%; in test [4], 13.8%; in test [5] it was 2.1%.
In the same order, the values of `O=S(=O)(O)CCNC(=S)C(=S)NCCS(=O)(=O)O` are 29.1%, 7.75%, 6.2%, 8.7% and 5.7%.
For `Nc1nc(N)nc(SCCO)n1` the same measures were -25.1%, -14.1%, -44.8%, -4.75% and -8.45%.
For `CC(C)(NC(=O)OC12CC3CC(CC(C3)C1)C2)C(=O)O` the same measures were -11.1%, 3.1%, -12.6%, 3.45% and -5.35%.
In the case of `CC(=O)CC(C)=NCCN=C(C)CC(C)=O.[Cu]`, the growth inhibition in test [1] is 86.2% (active); in test [2], 75.7% (active); in test [3], 84.4% (active); in test [4], 71.8% (active); in test [5] it was 82% (active).
In the same order, the values of `CCCCCCOC(=O)C(O)C(C)(Cl)c1ccccc1` (stereo not given) are 11.3%, 4.6%, 15.9%, 12.6% and 13.7%.
For `C=CCSC(C)=O`, the growth inhibition in test [1] was -3.4%; in test [2], 13.9%; in test [3], 7.6%; in test [4] it was -7.8%; in test [5] it was -6.8%.
In the case of `CCOc1ccc(NC(=O)c2cccc(C(=O)Nc3ccc(OCC)cc3)c2)cc1`, the growth inhibition in test [1] is -13.8%; in test [2] it was -8.15%; in test [3], -20.9%; in test [4], -5.35%; in test [5] it was -0.7%.
In the same order, the values of `NC1=NC2(COC(c3ccccc3)(c3ccccc3)c3ccccc3)OC(COC(c3ccccc3)(c3ccccc3)c3ccccc3)C(O)C2O1` (stereo not given) are 28.4%, 30.6%, 5.25%, 34.4% and 13.4%.
For `O=C(CN1CCC(O)(c2ccccc2)CC1)N1CCN(/C=C/c2ccccc2)CC1`, the growth inhibition was -4% in test [1]; -3.75% in test [2]; -10.6% in test [3]; -0.1% in test [4]; 10.8% in test [5].
For `O=C(OCCN1CCOCC1)C1C[C@@H](O)CN1C(=O)c1ccc2c(c1)OCO2` (stereo not given in full) the same measures were -10.8%, 7.7%, 1.9%, -14.2% and 6.25%.
`N#Cc1c2c(c(-c3cccs3)n(C3OC(CO)C(O)C(O)C3O)c1=S)CCc1ccccc1-2` (stereo not given): the growth inhibition in test [1] was 10.7%; in test [2], -3.35%; in test [3], -20.4%; in test [4], 0.8%; in test [5], 1.6%.
`O=C(Cc1ccc(Cl)cc1)c1ccccc1Cl`: the growth inhibition is 2.8% in test [1]; -1% in test [2]; 1.7% in test [3]; -5.65% in test [4]; 4.4% in test [5].
`Clc1ccnnc1Cl`: the growth inhibition was -17.7% in test [1]; -43% in test [2]; 13.2% in test [3]; -37.5% in test [4]; -15.7% in test [5].
`Cc1ccccc1NC(=O)C(C)C`: the growth inhibition is 28.8% in test [1]; 4.35% in test [2]; 11.3% in test [3]; 15.2% in test [4]; 7.2% in test [5].
In the case of `Cc1ccc([N+](=O)[O-])cc1NC(=O)NCCCl`, the growth inhibition is -11.1% in test [1]; 5.5% in test [2]; -1% in test [3]; -11.1% in test [4]; -9.05% in test [5].
For the compound `CC1=C(C(=O)CC(=O)C(=O)Nc2ccc(C)cc2C)Sc2ccccc2N1`, the growth inhibition in test [1] was -1.55%; in test [2], -33%; in test [3] it was -9.8%; in test [4] it was 6.2%; in test [5], 24.6%.
